Assay results: PubChem BioAssay (Tox21)
Where “and” joins values, the source holds several entries; their conditions need not be identical. Identical values can stand only once. Inconclusive results are not listed. Entries that show only a call come without a potency. Calls of active or inactive are those of the source. Calls come from the whole dose curve; as a rule, active = well fitted curve in the direction sought with a large enough effect in the repeat runs; inconclusive = weak or mixed curves; inactive = no such curve, though single readings can be large; an effect the other way counts as inactive or inconclusive.

Tests used:
[1] = molecular target: Cytochrome P450 2C9 (Homo sapiens) (UniProt P11712); assay: Cytochrome P450 Family 2 Subfamily C Member 9 (CYP2C9) small molecule antagonists: luciferase reporter qHTS assay (AID 1671198); note: potency is the fitted concentration of half-maximal effect
Chain of Cytochrome P450 2C9 (Homo sapiens) (P11712 whole entry, looked up): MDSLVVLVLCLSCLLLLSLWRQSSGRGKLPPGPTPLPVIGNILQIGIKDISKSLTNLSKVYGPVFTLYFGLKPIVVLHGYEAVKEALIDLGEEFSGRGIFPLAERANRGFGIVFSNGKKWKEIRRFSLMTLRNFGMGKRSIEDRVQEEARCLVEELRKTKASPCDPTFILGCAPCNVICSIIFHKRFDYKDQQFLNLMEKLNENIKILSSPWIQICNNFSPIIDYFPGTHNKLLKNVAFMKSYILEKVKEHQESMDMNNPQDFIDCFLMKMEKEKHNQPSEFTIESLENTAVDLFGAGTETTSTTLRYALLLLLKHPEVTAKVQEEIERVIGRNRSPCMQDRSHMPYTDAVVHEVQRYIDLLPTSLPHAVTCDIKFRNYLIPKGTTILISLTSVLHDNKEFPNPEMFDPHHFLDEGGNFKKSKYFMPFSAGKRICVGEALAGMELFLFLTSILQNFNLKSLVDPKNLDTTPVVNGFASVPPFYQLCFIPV
In short: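 Enzyme-substrate mix preincubated with compound 10 min at room temperature; reaction started with NADPH regeneration solution, 1 h 37C. Luminescent luciferin product read after 20 min detection reagent.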

[2] = molecular target: Cytochrome P450 1A2 (Homo sapiens) (UniProt P05177); assay: Cytochrome P450 Family 1 Subfamily A Member 2 (CYP1A2) small molecule antagonists: luciferase reporter qHTS assay (AID 1671199); note: potency is the fitted concentration of half-maximal effect
Chain of Cytochrome P450 1A2 (Homo sapiens) (P05177 whole entry, looked up): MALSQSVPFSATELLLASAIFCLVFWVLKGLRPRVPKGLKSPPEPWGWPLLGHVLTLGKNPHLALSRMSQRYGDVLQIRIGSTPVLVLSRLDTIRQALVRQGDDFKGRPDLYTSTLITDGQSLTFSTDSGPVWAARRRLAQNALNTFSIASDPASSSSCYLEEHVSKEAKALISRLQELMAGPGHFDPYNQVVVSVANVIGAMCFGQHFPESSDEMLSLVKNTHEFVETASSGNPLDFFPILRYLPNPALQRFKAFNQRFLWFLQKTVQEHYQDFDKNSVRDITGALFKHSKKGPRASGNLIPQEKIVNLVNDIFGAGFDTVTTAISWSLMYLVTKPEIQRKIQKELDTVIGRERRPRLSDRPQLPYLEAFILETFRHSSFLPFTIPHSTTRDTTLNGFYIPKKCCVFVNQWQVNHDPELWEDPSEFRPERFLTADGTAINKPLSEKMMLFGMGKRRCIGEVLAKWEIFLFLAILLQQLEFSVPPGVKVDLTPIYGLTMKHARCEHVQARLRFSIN
In short: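 Luminescence from luciferin formed by CYP1A2 from a proluciferin substrate, read 20 min after detection reagent. Compound was pre-incubated 10 min with enzyme-substrate, and reaction started with NADPH regeneration solution for 1 h at room temperature; furafylline control.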

[3] = molecular target: Voltage-gated inwardly rectifying potassium channel KCNH2 (Homo sapiens) (UniProt Q12809); assay: Human Ether-a-go-go-Related Gene (hERG) channel small molecule antagonists: fluorescence cell-based qHTS assay (AID 1671200);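 note: hERG-expressing U2OS cells given a thallium stimulus after FluxOR II dye loading; series mostly up to about 77 µM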
Chain of Voltage-gated inwardly rectifying potassium channel KCNH2 (Homo sapiens) (Q12809 whole entry, looked up): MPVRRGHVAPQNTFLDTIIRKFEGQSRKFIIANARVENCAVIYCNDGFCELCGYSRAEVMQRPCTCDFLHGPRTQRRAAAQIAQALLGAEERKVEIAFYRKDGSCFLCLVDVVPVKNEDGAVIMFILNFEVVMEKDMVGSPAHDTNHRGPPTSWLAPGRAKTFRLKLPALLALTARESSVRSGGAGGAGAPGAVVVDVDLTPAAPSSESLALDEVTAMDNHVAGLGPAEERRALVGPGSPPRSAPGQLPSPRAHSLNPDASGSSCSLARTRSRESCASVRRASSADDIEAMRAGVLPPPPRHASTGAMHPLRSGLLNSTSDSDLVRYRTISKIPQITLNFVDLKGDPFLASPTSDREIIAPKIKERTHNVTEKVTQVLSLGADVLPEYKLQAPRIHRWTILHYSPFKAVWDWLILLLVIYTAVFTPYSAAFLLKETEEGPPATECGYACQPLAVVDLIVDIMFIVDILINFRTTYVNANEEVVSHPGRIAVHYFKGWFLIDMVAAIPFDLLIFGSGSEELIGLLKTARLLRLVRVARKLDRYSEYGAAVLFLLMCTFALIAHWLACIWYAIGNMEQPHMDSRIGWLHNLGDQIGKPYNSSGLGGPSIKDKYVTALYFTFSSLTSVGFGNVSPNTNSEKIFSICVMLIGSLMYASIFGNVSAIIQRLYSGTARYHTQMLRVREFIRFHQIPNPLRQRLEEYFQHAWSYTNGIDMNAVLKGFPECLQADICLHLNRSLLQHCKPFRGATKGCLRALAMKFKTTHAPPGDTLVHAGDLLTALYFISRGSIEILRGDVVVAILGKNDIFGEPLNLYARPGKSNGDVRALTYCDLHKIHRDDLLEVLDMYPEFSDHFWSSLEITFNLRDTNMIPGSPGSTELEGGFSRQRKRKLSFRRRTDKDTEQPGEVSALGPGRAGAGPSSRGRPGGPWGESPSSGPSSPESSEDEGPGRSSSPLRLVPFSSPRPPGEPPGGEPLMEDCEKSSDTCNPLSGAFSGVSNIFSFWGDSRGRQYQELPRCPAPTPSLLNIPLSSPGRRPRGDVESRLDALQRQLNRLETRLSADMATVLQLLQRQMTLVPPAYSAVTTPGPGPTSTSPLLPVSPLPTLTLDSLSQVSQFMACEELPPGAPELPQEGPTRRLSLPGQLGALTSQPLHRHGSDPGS
In short: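 U2OS cells expressing the channel were plated at 1000 cells/well, incubated overnight at 37 C, then loaded with FluxOR II thallium-sensitive dye for 1 h at room temperature in the dark, with a further 10 min at room temperature before stimulation.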

[4] = molecular target: Cytochrome P450 3A4 (Homo sapiens) (UniProt P08684); assay: Cytochrome P450 Family 3 Subfamily A Member 4 (CYP3A4) small molecule antagonists: luciferase reporter qHTS assay (AID 1671201); note: potency is the fitted concentration of half-maximal effect
Chain of Cytochrome P450 3A4 (Homo sapiens) (P08684 whole entry, looked up): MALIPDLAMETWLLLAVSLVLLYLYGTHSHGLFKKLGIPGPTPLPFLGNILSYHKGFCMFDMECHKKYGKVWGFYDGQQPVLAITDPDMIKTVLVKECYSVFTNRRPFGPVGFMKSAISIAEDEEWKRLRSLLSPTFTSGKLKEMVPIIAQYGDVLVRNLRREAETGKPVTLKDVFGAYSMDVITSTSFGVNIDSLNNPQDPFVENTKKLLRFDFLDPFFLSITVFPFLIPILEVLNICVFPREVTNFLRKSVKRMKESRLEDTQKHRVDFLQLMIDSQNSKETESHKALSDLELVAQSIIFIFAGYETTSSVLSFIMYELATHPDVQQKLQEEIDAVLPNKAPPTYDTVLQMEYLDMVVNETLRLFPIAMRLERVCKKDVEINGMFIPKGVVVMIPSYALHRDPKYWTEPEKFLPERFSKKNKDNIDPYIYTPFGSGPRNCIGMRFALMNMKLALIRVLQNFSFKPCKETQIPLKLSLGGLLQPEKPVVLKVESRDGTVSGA
In short: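 P450-Glo CYP3A4 system with proluciferin substrate; compounds preincubated 10 min RT with enzyme-substrate mix, then NADPH regeneration added for 1 h RT. Detection reagent 20 min, luminescence read as relative luminescence units.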
Note: nearly all actives have a fitted effect of over 50% in size.

`Cc1ccc(O)cn1` was tested, and the Potency [1] was “inactive”, the Potency [2] was “inactive” and the Potency [3] was “inactive”. The Potency [4] was “inactive”.

For `CCC1CCCCC1`, the Potency [1] was “inactive”, the Potency [2] was “inactive” and the Potency [3] was “inactive”. For the same molecule, the Potency [4] was “inactive”.

In the case of `O=CC1CC1`, the Potency [1] is reported as “inactive”, the Potency [2] is reported as “inactive” and the Potency [3] is reported as “inactive”. For the same molecule, the Potency [4] was “inactive”.

With `CC(C)(C)c1cc(CCC(=O)NCCCCCCNC(=O)CCc2cc(C(C)(C)C)c(O)c(C(C)(C)C)c2)cc(C(C)(C)C)c1O` the Potency [1] was 1.42 µM (active), the Potency [2] was “inactive” and the Potency [3] was “inactive”. The Potency [4] was 2.83 µM (active).

In the case of `CCCC(C)CCC(C)=O` (stereo not given), the Potency [1] is reported as “inactive”, the Potency [2] is reported as “inactive” and the Potency [3] is reported as “inactive”. For the same molecule, the Potency [4] was “inactive”.

`CN(C)c1ccc(N=Nc2ccccc2C(=O)O)cc1` was tested, and the Potency [1] was 31.7 µM (active), the Potency [2] was 25.2 µM (active) and the Potency [3] was “inactive”. The Potency [4] was “inactive”.

In the case of `CC(=O)Oc1ccc(C2(c3ccc(OC(C)=O)cc3)C(=O)Nc3ccccc32)cc1`, the Potency [1] is reported as 5.49 µM (active), the Potency [2] is reported as “inactive” and the Potency [3] is reported as “inactive”. For the same molecule, the Potency [4] was “inactive”.

For `CCCCCCCC/C=C\CCCCCCCC(=O)N(C)CC(=O)O`, the Potency [1] was 44.8 µM (active), the Potency [2] was “inactive” and the Potency [3] was “inactive”. The Potency [4] was “inactive”.

For `O=C(O)CC(=O)O`, the Potency [1] was “inactive”, the Potency [2] was 63.4 µM (active) and the Potency [3] was “inactive”. The Potency [4] was “inactive”.

In the case of `CC(C)=CCCC(C)O` (stereo not given), the Potency [1] is reported as “inactive”, the Potency [2] is reported as “inactive” and the Potency [3] is reported as “inactive”. For the same molecule, the Potency [4] was “inactive”.

For `CC(C)=CC1CC(C)CCO1` (stereo not given), the Potency [1] was “inactive”, the Potency [2] was “inactive” and the Potency [3] was “inactive”. The Potency [4] was “inactive”.

With `CCCCC(CC)COC(=O)c1ccc(O)cc1` (stereo not given) the Potency [1] was 31.6 µM (active) and 35.6 µM (active), the Potency [2] was 31.6 µM (active) and 35.6 µM (active) and the Potency [4] was 70.7 µM (active).

With `CCCCCCCC/C=C\CCCCCCCC(=O)OCCOC(=O)CCCCCCC/C=C\CCCCCCCC` the Potency [1] was 14.7 µM (active), the Potency [2] was 52.2 µM (active) and the Potency [4] was 10.4 µM (active).
